# Experimental data from PubChem BioAssay.
# Values joined by “and” are separate entries in the source; they are usually repeats but may differ in a detail not shown here. Identical values can stand only once. Active and inactive are the calls of the source. Cut-off read from the data, not from the text of the source, unless noted: active = inhibition above about 80%; inactive = the rest.
# Columns and labels:
# [1] = growth inhibition, single agent or in combination, cell-based, chromothripsis tumors, cisplatin or BGB combos (AID 1671449); conditions: LFS_MB_P medulloblastoma cells;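 note: cells exposed for 96 hours; 0% = vehicle DMSO and 100% = killing by high DMSO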
# [2] = growth inhibition, single agent and combos, cell-based, chromothripsis tumors, cisplatin or BGB combos (AID 1671450); conditions: HDN33 neuroblastoma cells, stronger effect = higher value;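 note: cells exposed to compound for four days; 0% = vehicle DMSO and 100% = cell killing by high DMSO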
# [3] = growth inhibition, single agents and combos, ICB984, cell-based, cisplatin or BGB combos, synergistic combos for chromothripsis tumors (AID 1671451; call rule not given here;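 note: cells exposed for 96 hours before readout; 0% = vehicle DMSO and 100% = killing by high DMSO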); conditions: ICB984 medulloblastoma cells, drug combinations, stronger effect = higher value
# [4] = growth inhibition, single agents and combos, LFS_MB_1R, cell-based, cisplatin or BGB combos, synergistic combos for chromothripsis tumors (AID 1671452); conditions: LFS_MB_1R medulloblastoma cells, stronger effect = higher value;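 note: cells exposed for 96 hours before readout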
# [5] = growth inhibition, single agents and combos, HTB85, cell-based, BGB or cisplatin IC20 combos, synergistic combos for chromothripsis tumors (AID 1671453); conditions: HTB85 osteosarcoma cells, drug combinations, stronger effect = higher value;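 note: cells exposed for 96 hours before readout; 0% = vehicle DMSO and 100% = high DMSO killing control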
# [6] = growth inhibition, single agents and combos, CRL2098, cell-based, BGB or cisplatin IC20 combos, synergistic combos for chromothripsis tumors (AID 1671454); conditions: CRL2098 osteosarcoma cells, drug combinations, stronger effect = higher value;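 note: cells exposed for 96 h before readout; 0% = vehicle DMSO and 100% = killing by high DMSO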
# [7] = growth inhibition, single agents and combos, HD-MB03, cell-based, BGB or cisplatin IC20 combos, synergistic combos for chromothripsis tumors (AID 1671455; in the data active = inhibition above about 83%;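 note: 0% = vehicle DMSO and 100% = high DMSO as cytotoxic control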); conditions: HD-MB03 medulloblastoma cells, stronger effect = higher value
# [8] = growth inhibition, single agents and combos, UWB1.289, cell-based, BGB or cisplatin combos, synergistic combos for chromothripsis tumors (AID 1671456); conditions: UWB1.289 ovarian carcinoma cells, stronger effect = higher value;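 note: cells exposed to compound for four days; 0% = vehicle DMSO and 100% = killing by high DMSO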
# [9] = growth inhibition, single agents and combos, LFS_MB_2R, cell-based, cisplatin combos, synergistic combos for chromothripsis tumors (AID 1671457); conditions: LFS_MB_2R medulloblastoma cells, stronger effect = higher value;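 note: cells exposed to compound for four days before readout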
# [10] = growth inhibition, MDA-MB-436, cell-based, BGB or cisplatin combos, synergistic combos for chromothripsis tumors (AID 1671458; call rule not given here;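 note: cells exposed for 96 hours; 0% = vehicle DMSO and 100% = killing by high DMSO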); conditions: MDA-MB-436 breast carcinoma growth inhibition, drug combinations, stronger effect = higher value
# [11] = UWB1.289_BRCA1 ovarian cancer growth, cell-based, BGB or cisplatin combinations (AID 1671459); conditions: UWB1.289 BRCA1 ovarian carcinoma, drug combinations, stronger effect = higher value
# [12] = drug combination toxicity in non-malignant astrocytes – cell-based, BGB or cisplatin IC20 combos, cytotoxicity control for chromothriptic childhood tumor combination screen (AID 1671460); conditions: Human astrocytes, viability inhibition, drug combinations, at 0.5 µM, stronger effect = higher value;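 note: cells exposed to compounds for 96 hours before viability readout; 0% = vehicle and 100% = killing control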
# [13] = BT084 cell growth, single and combined drugs, ICGC_MB145, cisplatin and BGB IC40 combos (AID 1671461); conditions: BT084 medulloblastoma cells, drug combinations, stronger effect = higher value;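 note: cells exposed to drugs for 96 hours; 0% = vehicle DMSO and 100% = high DMSO full killing control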
# [14] = RCMB18 cell growth, single agent and combined, cisplatin and BGB IC40 combos (AID 1671462); conditions: RCMB18 medulloblastoma cells, stronger effect = higher value;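 note: cells exposed to compound for four days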
# [15] = CRL1545 cell growth, single agent and combined, cisplatin and BGB IC20 combos (AID 1671464); conditions: CRL1545 osteosarcoma cells, stronger effect = higher value;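 note: cells exposed to compound for 96 hours before readout; 0% = vehicle DMSO and 100% = high DMSO killing control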
# [16] = measured here: combination with BGB IC40, at 0.05 µM
# [17] = measured here: with BGB IC20 combination, at 0.5 µM
# [18] = measured here: with cisplatin IC20 combination, at 0.5 µM
# [19] = measured here: combination with cisplatin, at 0.5 µM
# [20] = measured here: combination with cisplatin, at 5 µM
structure (smiles),measurement,setting,value
CC(=CC(=O)OCCCCCCCCC(=O)O)CC1OCC(CC2OC2C(C)C(C)O)C(O)C1O (stereo not drawn),inhibition,"[1]; at 0.5 µM, stronger effect = higher value",-17% (inactive) and -23.9% (inactive)
same,inhibition,"[1]; measured here: combination with BGB IC20, at 0.005 µM",-2.94% and -18.6%
same,inhibition,"[1]; measured here: combination with BGB IC40, at 0.005 µM",-25.4% and -12.1%
same,inhibition,[1]; [16],-14.3% and -15.6%
same,inhibition,"[1]; measured here: combination with cisplatin, at 0.5 µM, stronger effect = higher value",-17.5% and -24.1%
same,inhibition,"[1]; measured here: combination with cisplatin, at 5 µM, stronger effect = higher value",-33.1% and 1.08%
same,inhibition,"[2]; BGB combo, at 5 µM",-14.8% and -17.7%
same,inhibition,[2]; at 0.5 µM,-9.45% (inactive) and -27.8% (inactive)
same,inhibition,"[2]; cisplatin combo, at 5 µM",6.33% and -11.4%
same,inhibition,[2]; [17],-8.51% and -26.5%
same,inhibition,[2]; [18],-15.9% and -22.8%
same,inhibition,"[2]; single agent, at 5 µM",-7.18% and -31.8%
same,inhibition,"[3]; BGB IC20 combo, at 0.005 µM",-1.97% and -19.7%
same,inhibition,"[3]; BGB IC40 combo, at 0.005 µM",-39% and 3.24%
same,inhibition,"[3]; BGB IC40 combo, at 0.05 µM",-33.4% and -9.88%
same,inhibition,[3]; at 0.5 µM,-17% (inactive) and -12.7% (inactive)
same,inhibition,"[3]; cisplatin combo, at 0.05 µM",-38.6% and -12.9%
same,inhibition,"[3]; cisplatin combo, at 0.5 µM",-14.9% and -15.5%
same,inhibition,"[3]; cisplatin combo, at 5 µM",-35% and -37.3%
same,inhibition,"[3]; measured here: 5 uM single agent, at 5 µM",-25.3% and -26.1%
same,inhibition,[4]; at 0.5 µM,-33.1% (inactive) and -17.5% (inactive)
same,inhibition,[4]; [16],-28.7% and -19%
same,inhibition,[4]; [19],-76% and -15.9%
same,inhibition,[4]; [20],-33.5% and -12.5%
same,inhibition,[5]; at 0.5 µM,-4.51% (inactive) and -3.63% (inactive)
same,inhibition,"[5]; measured here: with BGB IC20, at 0.5 µM",-6.68% and -16.9%
same,inhibition,"[5]; measured here: with BGB IC20, at 5 µM",0.575% and -34.3%
same,inhibition,"[5]; measured here: with cisplatin IC20, at 0.5 µM",-18.6% and 8%
same,inhibition,"[5]; measured here: with cisplatin IC20, at 5 µM",-13.7% and -38.9%
same,inhibition,"[5]; single agent, at 5 µM",1.75% and -9.62%
same,inhibition,[6]; at 0.5 µM,-26.3% (inactive) and -42.8% (inactive)
same,inhibition,"[6]; measured here: combination with BGB at IC20, at 0.5 µM",-3.72% and -29.5%
same,inhibition,"[6]; measured here: combination with cisplatin at IC20, at 0.5 µM",-3.83% and -44%
same,inhibition,[7]; at 0.5 µM,-5.45% (inactive) and -14.3% (inactive)
same,inhibition,"[7]; measured here: combo with BGB at IC20, at 0.5 µM",-13% and -2.83%
same,inhibition,"[7]; measured here: combo with cisplatin at IC20, at 0.5 µM",-4.76% and -27.9%
same,inhibition,[8]; at 0.5 µM,-10.9% (inactive) and -9.1% (inactive)
same,inhibition,"[8]; measured here: inhibition with BGB combination, at 0.05 µM",-7.06% and -24.4%
same,inhibition,"[8]; measured here: inhibition with cisplatin combination, at 0.05 µM",-16.6% and -1.73%
same,inhibition,[9]; at 0.5 µM,-29.1% (inactive) and -8.5% (inactive)
same,inhibition,[9]; [19],-31.2% and -4.9%
same,inhibition,[9]; [20],-23.6% and -39.7%
same,inhibition,[10]; at 0.5 µM,-14.5% (inactive) and -24.2% (inactive)
same,inhibition,"[10]; measured here: BGB combination, at 0.5 µM",-14.9% and -16%
same,inhibition,"[10]; measured here: BGB combination, at 5 µM",-17.5% and -14.8%
same,inhibition,"[10]; measured here: cisplatin combination, at 0.5 µM",-18.1% and -43.4%
same,inhibition,"[10]; measured here: cisplatin combination, at 5 µM",-22.7% and -18.3%
same,inhibition,"[11]; BGB combination, concentration series, at 5 µM",0.308% and -20.1%
same,inhibition,[11]; at 0.5 µM,-2.59% (inactive) and -13% (inactive)
same,inhibition,"[11]; cisplatin combination, concentration series, at 5 µM",9.16% and -8.98%
same,inhibition,[12],9.62% (inactive) and -5.3% (inactive)
same,inhibition,[12]; measured here: combo with BGB IC20,10.3% and 3.21%
same,inhibition,[12]; measured here: combo with cisplatin IC20,3.29% and -21.1%
same,inhibition,[13]; at 0.5 µM,-23.1% (inactive) and -16.1% (inactive)
same,inhibition,"[13]; cisplatin combination, at 0.5 µM",-23.9% and -16.7%
same,inhibition,"[13]; cisplatin combination, at 5 µM",-18.9% and -3.71%
same,inhibition,"[13]; measured here: BGB IC40 combination 0.05 uM, at 0.05 µM",-21.3% and 12.3%
same,inhibition,"[13]; single agent, at 5 µM",-11.4% and -22.4%
same,inhibition,[14]; at 0.5 µM,-6.07% (inactive) and -7.9% (inactive)
same,inhibition,"[14]; cisplatin combo, at 5 µM",-30.1% and -5.18%
same,inhibition,"[14]; measured here: BGB IC40 combination, at 0.05 µM",6.38% and -10.7%
same,inhibition,[14]; [19],18.9% and -20.9%
same,inhibition,"[14]; single agent, at 5 µM",-45.8% and -19.9%
same,inhibition,[15]; at 0.5 µM,-2.77% (inactive) and -21.4% (inactive)
same,inhibition,[15]; [17],-13.1% and -9.57%
same,inhibition,[15]; [18],2.38% and -30.2%
same,inhibition,"[15]; single agent, at 0.05 µM",22.2% and -47.2%
same,inhibition,"[15]; single agent, at 5 µM",3.87% and -28.5%
